Results on 35 molecules are retold here after PubChem BioAssay AID602143 (Vanderbilt Specialized Chemistry Center, 2011).

A number with no mark means an inactive call. Active and inactive are the calls of the source. No stated cut-off is given here; in the data, active means remaining activity below about 50%; inactive means the rest.

For the test, the target named is Phospholipase D2 (Homo sapiens) (UniProt O14939). As to the kind of experiment: cellular phospholipase D2 activity inhibition – cell-based, HEK293, single concentration (AID 602143).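 Further: tested at 200 nM.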 The conditions noted are these: HEK293 cellular PLD2 activity, percent of control; active compounds read low.
Sequence of Phospholipase D2 (Homo sapiens) (O14939 whole entry, looked up): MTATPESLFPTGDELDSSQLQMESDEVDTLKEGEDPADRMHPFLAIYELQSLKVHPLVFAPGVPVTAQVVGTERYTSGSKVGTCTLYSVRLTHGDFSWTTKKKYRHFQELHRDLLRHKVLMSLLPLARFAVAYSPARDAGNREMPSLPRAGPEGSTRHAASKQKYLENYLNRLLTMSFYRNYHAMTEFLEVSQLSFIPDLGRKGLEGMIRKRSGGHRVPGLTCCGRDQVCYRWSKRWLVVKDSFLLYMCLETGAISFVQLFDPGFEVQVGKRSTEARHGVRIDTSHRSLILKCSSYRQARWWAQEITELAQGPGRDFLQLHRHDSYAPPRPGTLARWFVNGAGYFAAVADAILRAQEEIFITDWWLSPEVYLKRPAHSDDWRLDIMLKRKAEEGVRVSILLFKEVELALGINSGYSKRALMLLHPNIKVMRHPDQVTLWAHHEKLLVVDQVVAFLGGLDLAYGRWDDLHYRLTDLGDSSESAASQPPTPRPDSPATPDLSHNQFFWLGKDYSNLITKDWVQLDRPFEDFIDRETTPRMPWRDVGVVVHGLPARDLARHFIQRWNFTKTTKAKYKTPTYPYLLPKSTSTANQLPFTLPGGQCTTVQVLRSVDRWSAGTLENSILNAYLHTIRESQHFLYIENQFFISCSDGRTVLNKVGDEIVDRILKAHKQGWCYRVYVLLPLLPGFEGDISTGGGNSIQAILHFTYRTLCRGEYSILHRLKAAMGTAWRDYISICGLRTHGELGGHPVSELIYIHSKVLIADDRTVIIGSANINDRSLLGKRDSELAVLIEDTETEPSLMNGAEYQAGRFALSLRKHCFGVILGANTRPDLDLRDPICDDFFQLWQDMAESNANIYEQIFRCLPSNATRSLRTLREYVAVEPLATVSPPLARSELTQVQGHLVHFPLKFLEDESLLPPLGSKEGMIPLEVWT
Sequence of Phospholipase D2 (Homo sapiens) (O14939 whole entry, looked up): as above
The term remaining activity denotes the signal under treatment as a percentage of the control signal. Consider `O=C(NCCN1CCC2(CC1)C(=O)NCN2c1cccc(F)c1)c1c(F)cccc1F`, for which the remaining activity is 88%.

In the case of `O=C(C1C[C@H]1c1ccccc1)N1CC(N2CCC(n3c(=O)[nH]c4ccccc43)CC2)C1` (stereo not given in full), the remaining activity is 87.7%.

With `O=C(NCCN1CCC2(CC1)C(=O)NCN2c1ccc(F)c(F)c1)c1ccc(Cl)cc1`, the remaining activity is 55.3%.

For `O=C(NCCN1CCC2(CC1)C(=O)NCN2c1ccccc1)c1ccc2cc(F)ccc2c1`, the remaining activity was 68.8%.

Consider `O=C(c1cccc(F)c1)N(CCN1CCC2(CC1)C(=O)NCN2c1cccc(F)c1)C(=O)c1cccc(F)c1`, for which the remaining activity is 71.6%.

Consider `Cc1cccc(C(=O)N[C@@H](C)CN2CCC3(CC2)C(=O)NCN3c2ccccc2)c1`, for which the remaining activity was 83.2%.

`C[C@@H](CN1CCC2(CC1)C(=O)NCN2c1ccc(F)c(F)c1)NC(=O)c1cnc2ccccc2c1`: the remaining activity is 7.28% (active).

As for `C[C@H](CN1CCC2(CC1)C(=O)NCN2c1ccccc1)NC(=O)c1cc2cc(F)ccc2[nH]1`, the remaining activity is 0% (active).

As to `Cc1ccccc1C(=O)N(CCN1CCC2(CC1)C(=O)NCN2c1cccc(F)c1)C(=O)c1ccccc1C`, the remaining activity was 106%.

Turning to `CCCCCC(=O)N(CCN1CCC2(CC1)C(=O)NCN2c1cccc(F)c1)C(=O)CCCCC`, the remaining activity is 73.1%.

Consider `O=C(NCCCN1CCC2(CC1)C(=O)NCN2c1ccccc1)c1cnc2ccccc2c1`, for which the remaining activity was 96.4%.

With `O=C(NCCN1CCC2(CC1)C(=O)NCN2c1ccccc1)c1ncc[nH]1`, the remaining activity was 113%.

Turning to `O=C(NCCN1CCC2(CC1)C(=O)NCN2c1ccc(Cl)cc1)c1cnc2ccccc2c1`, the remaining activity is 29.7% (active).

As to `O=C(NCCN1CCC2(CC1)C(=O)NCN2c1ccccc1)c1ccncn1`, the remaining activity is 93.7%.

On to `O=C(NCCN1CCC2(CC1)C(=O)NCN2c1cccc(F)c1)c1cnc2ccccc2c1`, for which the remaining activity is 5.53% (active).

With `C[C@H](CN1CCC2(CC1)C(=O)NCN2c1ccccc1)NC(=O)c1ccc(F)cc1`, the remaining activity was 81.7%.

As for `O=C(NCCN1CCC2(CC1)C(=O)NCN2c1ccc(F)cc1)c1cnc2ccccc2c1`, the remaining activity was 24% (active).

Regarding `O=C(N[C@@H](Cc1ccccc1)CN1CCC2(CC1)C(=O)NCN2c1ccccc1)c1ccc(F)c(F)c1`, the remaining activity is 102%.

With `O=C(NCCN1CCC2(CC1)C(=O)NCN2c1ccc(Cl)cc1)c1cc2ccccc2[nH]1`, the remaining activity was 48.1% (active).

Turning to `O=C(c1cnc2ccccc2c1)N1CC(N2CCC3(CC2)C(=O)NCN3c2ccccc2)C1`, the remaining activity was 70%.

As for `O=C(NCCN1CCC2(CC1)C(=O)NCN2c1cccc(F)c1)C1CCCCC1`, the remaining activity was 91%.

For `O=C(NCCN1CCC2(CC1)C(=O)NCN2c1ccc(Br)cc1)c1ccc2ccccc2c1`, the remaining activity is 52%.

On to `Nc1ccc(C(=O)NCCN2CCC3(CC2)C(=O)NCN3c2ccccc2)cc1OC(F)(F)F`, for which the remaining activity was 97.3%.

Turning to `O=C1c2ccccc2C(=O)N1CCCN1CCC2(CC1)C(=O)NCN2c1ccccc1`, the remaining activity was 81%.

In the case of `O=C(NCCN1CCC2(CC1)C(=O)NCN2c1ccccc1)c1cccc(F)n1`, the remaining activity is 63.2%.

As to `O=C(NCCN1CCC2(CC1)C(=O)NCN2c1ccccc1)c1cnco1`, the remaining activity is 80.4%.

With `O=C(C1CC1c1ccccc1)N1CC(N2CCC3(CC2)C(=O)NCN3c2ccccc2)C1` (stereo not given), the remaining activity was 82.9%.

For the molecule `O=C(NCCN1CCC2(CC1)C(=O)NCN2c1ccc(Br)cc1)c1ccc(F)cc1`, the remaining activity was 73.2%.

For `CC(C)[C@@H](CN1CCC2(CC1)C(=O)NCN2c1ccccc1)NC(=O)c1cc2ccccc2[nH]1`, the remaining activity is 25.8% (active).

As for `O=C(NCCN1CCC2(CC1)C(=O)N(Cc1ccccc1)c1ccccc12)c1ccc2ccccc2c1`, the remaining activity is 70.6%.

With `O=C(CN1CCC2(CC1)C(=O)NCN2c1ccccc1)c1ccccc1`, the remaining activity was 106%.

For the molecule `O=C(CCc1ccc(F)cc1)NCCN1CCC2(CC1)C(=O)NCN2c1ccccc1`, the remaining activity was 102%.

In the case of `O=C(CCN1CCC2(CC1)C(=O)NCN2c1ccccc1)Nc1ccc(Cl)cc1`, the remaining activity was 183%.

Consider `O=C(NCCN1CCC2(CC1)C(=O)NCN2c1ccc(Cl)cc1)c1ccc(Cl)cc1`, for which the remaining activity was 49% (active).

As for `O=C(NCCN1CCC2(CC1)C(=O)NCN2c1cccc(F)c1)C12CC3CC(CC(C3)C1)C2`, the remaining activity is 87.1%.
